Assay outcomes: PubChem BioAssay, several laboratories
aSyn 5UTR inh: MLPCN primary screen, SNCA 5' untranslated region; alpha-synuclein 5'UTR reporter, inhibitor activity; inhibition, % (tested at 7.5 µM); hit rate 0.82% among 300,000; AID 1813, 2009; in the data active means inhibition above about 60%;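 further: H4 neuroglioblastoma cells stably carrying SNCA 5'UTR luciferase fusion; 0% = DMSO wells and 100% = positive control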
Ba/F3 V617F tox: reduced viability of JAK2V617F-dependent Ba/F3 cells, primary screen, JAK2V617F inhibitor project, cell-based, Ba/F3 EpoR-JAK2V617F, luminescence; AID 1446, 2008; ATP luminescence; hit rate 1.1% among 220,000; inhibition, % at 5.6 µM;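 active means inhibition above the campaign mean plus 3 SD over all tested compounds, cut at about 24% in these data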;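 further: cytokine-independent growth of Ba/F3 cells driven by EpoR plus mutant JAK2; 0% = DMSO-treated cells and 100% = JAK inhibitor I control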
IEC-6 tox: cytotoxicity in IEC-6 intestinal epithelial cells, primary screen, cytotoxicity control for KLF5 inhibitor project, cell-based, luminescence; IEC-6 cytotoxicity, luminescence viability; inhibition, % at 5 µM; hit rate 0.78% among 290,000; in the data active means inhibition above about 22%;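 further: 0% = plate median of test compound wells and 100% = cytotoxic reference compound wells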
APP transl inh: inhibitors of APP translation via 5'UTR reporter, primary screen, APP 5'UTR luciferase, SH-SY5Y cells | SH-SY5Y APP 5'UTR-luciferase reporter, luminescence | inhibition, % at 2 µM | hit rate 0.82% among 190,000;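 active means inhibition above a set limit, derived from the sample mean plus 3 SD, cut at about 45% in these data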
KLF5 inh: KLF5 expression inhibitors, primary screen, DLD-1 cells, luminescence; DLD-1 KLF5 promoter-luciferase reporter; inhibition, % at 5 µM; hit rate 0.23% among 290,000;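 active means inhibition above a per-plate limit of that plate's mean compound inhibition plus 3 SD, cut at about 60% in these data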;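 further: 0% = DMSO wells and 100% = LY294002 at 200 µM; higher means less KLF5 promoter-driven luciferase light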
BaF3 parental: parental Ba/F3 cell viability inhibition, counter-screen for JAK2V617F inhibitor project, murine pro-B, CellTiter-Glo luminescence. CellTiter-Glo ATP luminescence. inhibition, % at 5.6 µM. hit rate 1.1% among 220,000. AID 1486, 2009;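 active means inhibition above a per-campaign cutoff, the mean inhibition of all tested compounds plus 3 SD, cut at about 27% in these data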;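 further: 0% = DMSO wells and 100% = JAK Inhibitor I control wells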
Active calls of the source: *; . = no result given. Rows were chosen to be rich in hits. Some 2.1% of all compounds tested hit in one or more screens of this group.

SMILES	aSyn 5UTR inh	Ba/F3 V617F tox	IEC-6 tox	APP transl inh	KLF5 inh	BaF3 parental
Nc1ccccc1-[n+]1c(-c2ccccc2)cc(-c2ccccc2)cc1-c1ccccc1	-20.6	48.5*	10.7	.	7.1	51.8*
N=Cc1c(O)n(-c2ccc(C34CC5CC(CC(C5)C3)C4)cc2)c(=O)[nH]c1=O	-16.2	0.1	-0.2	4.7	-71.6	5.8
CCCCCn1c(=O)c(C(=O)Nc2ccccc2S(N)(=O)=O)c(O)c2ccccc21	68.8*	4.5	-2.2	10.5	21.9	13.4
Cc1ccc(C2CC(=O)C(C=NCCN3CCN(C(=O)Cc4ccccc4)CC3)=C(O)C2)cc1 (stereo not drawn)	14.2	0.7	-5.4	6.7	11.1	0.9
Cc1ccc(-c2cc(-c3ccc(C)cc3)[n+](-c3ccc(C(=O)O)cc3)c(-c3ccc(C)cc3)c2)cc1	-15.7	.	.	.	.	.
CCOC(=O)c1c(N)n(CCCOC(=O)c2ccco2)c2nc3ccccc3nc12	114.3*	0.2	0.1	-7.7	-1.5	1.1
CCCCCCn1c(=O)c(C(=O)Nc2ncccc2C)c(O)c2ccccc21	30.8	.	0.9	.	32.3	.
CCN1CCN(S(=O)(=O)c2ccc(Cl)c(C(=O)Nc3ccc(C(=O)N(CC)CC)cc3)c2)CC1	-12.1	.	-0.2	.	-58.1	.
Cc1ccc(N2C(=O)NC(=O)/C(=C\C=C\c3ccco3)C2=O)cc1C	-47.4	-2.5	3.9	47.4*	3.1	1.0
COc1ccc(/C=N\N=C(N)N)cc1	-5.2	1.1	1.8	-6.8	2.3	0.2
O=C(Nc1ccc(F)c([N+](=O)[O-])c1)N1C[C@H]2C[C@@H](C1)c1cccc(=O)n1C2	9.3	.	6.7	.	-24.6	.
COc1ccc(Oc2cc(NC(=O)c3nn(C)cc3[N+](=O)[O-])cc([N+](=O)[O-])c2)cc1	-60.9	62.9*	15.0	94.6*	-25.8	42.1*
C=C(C=O)C[C@@H]1C[C@H](O)C2OC3C[C@]4(C)OC5/C=C\CC6OC7C(CC=CCC6OC5CCCC4OC3CC2O1)OC1CC2OC3CC(=O)OC3C[C@@H](C)C[C@@]2(C)OC1C[C@@H]7C (stereo partly drawn)	112.8*	.	.	.	.	.
CC(=O)NC(Cc1ccc(N(CCCl)CCCl)cc1)C(=O)NC(C(=O)O)C(C)C (stereo not drawn)	16.5	3.1	3.9	1.6	10.8	1.9
Cc1nc2ccccc2c(=O)n1-c1ccccc1[N+](=O)[O-]	3.5	-4.5	13.2	4.2	-10.7	-1.9
CC1(C)CSC(=NCc2ccccc2)N1	-3.1	-0.6	-1.2	11.9	-8.2	4.1
O=C1CC(c2ccccc2)CC(O)=C1C=NCCN1CCN(C(=O)Cc2ccccc2)CC1 (stereo not drawn)	-4.0	3.5	4.7	-8.0	-19.7	27.6*
CC(CN(C)C1CCN(C)CC1)c1ccccc1 (stereo not drawn)	14.8	.	-2.1	.	-27.0	.
COc1ccc(-c2cc(-c3ccccc3)[n+](C)c(-c3ccccc3)c2)cc1	33.9	99.1*	11.3	-1.6	31.7	76.2*
COc1cccc(CNCCc2cccc(F)c2)c1OC	3.2	.	2.1	.	-5.5	.
Cc1cc(OCC(=O)N2CCC(C(N)=O)CC2)c2c3c(c(=O)oc2c1)CCCC3	14.7	.	-5.3	.	-1.4	.
Cc1ccc(C[n+]2c(-c3ccc(C)cc3)cc(-c3ccc(C)cc3)cc2-c2ccc(C)cc2)cc1	95.2*	.	.	.	.	.
CC[N+]12CCC(CC1)C(=C(c1ccccc1)c1ccccc1)C2	15.4	8.5	-1.2	-6.5	14.6	28.6*
CC(N)Cc1cn(Cc2ccccc2)c2ccccc12 (stereo not drawn)	-15.0	.	0.8	.	-31.3	.
COc1ccc(NC(=O)N2C[C@@H]3C[C@@H](C2)c2cccc(=O)n2C3)cc1	29.1	.	0.2	.	-2.9	.
SMILES	aSyn 5UTR inh	Ba/F3 V617F tox	IEC-6 tox	APP transl inh	KLF5 inh	BaF3 parental
CC1Oc2cc3c(-c4c(O)cc(O)c5c(O)c6c(cc45)OC(C)C(C)C6=O)c(O)cc(O)c3c(O)c2C(=O)C1C (stereo not drawn)	87.0*	96.5*	-9.0	.	30.2	35.1*
NC(N)=N/N=C/c1ccc(N(c2ccccc2)c2ccccc2)cc1	137.8*	.	0.3	.	-47.2	.
CN1/C(=C\C=Nc2ccccc2)C(C)(C)c2ccccc21	-38.0	31.4*	-5.3	-14.2	-6.8	57.4*
COC(=O)C1=C(c2cccc(OC)c2OC)C[C@@H]2CC[C@H]1N2C(=O)NCc1cccc2ccccc12	21.7	.	.	.	.	.
O=C1NC(=O)N(CCc2ccc(F)cc2)C(=O)/C1=C\C=C\c1ccccc1	.	0.0	0.3	30.6	-8.3	8.4
NC(=O)Cn1cc(C(=O)c2ccccc2)c2ccccc21	16.8	.	4.1	.	-68.4	.
N[C@@H]1CCCC[C@H]1N.O=C(O)C(=O)O.[Pt]	27.9	.	.	.	.	.
CCN1CC=C(c2c[nH]c3ccccc23)CC1	11.0	87.3*	-5.7	2.3	8.6	72.9*
COc1ccc(CN2C(=O)NC(=O)/C(=C/c3ccc([N+](=O)[O-])o3)C2=O)cc1	.	2.2	-0.1	-2.1	3.7	3.7
C[N+]12CCC(CC1)C(=C(c1ccccc1)c1ccccc1)C2	0.5	5.1	-4.8	1.2	-17.8	23.5
C[C@H]1C/C=C/[C@H]2[C@H](O)[C@H](C)[C@@](C)(O)[C@H]3[C@H](Cc4ccccc4)NC(=O)[C@]32[C@H](O)/C=C/[C@](C)(O)C1	24.0	.	.	.	.	.
Cc1cc([N+](=O)[O-])c2ccccc2[n+]1[O-]	126.7*	100.0*	100.9*	.	71.1*	105.5*
COc1ccc(Cc2nccc3cc(OC)c(OC)cc23)cc1OC	0.7	11.4	14.9	2.5	-1.1	27.5*
CN1CCN(c2ccc([N+](=O)[O-])c3no[n+]([O-])c23)CC1	97.8*	99.2*	90.3*	.	9.9	107.2*
CNc1ccc2oc(C[C@H]3O[C@@]4(CC[C@H]3C)O[C@H]([C@H](C)C(=O)c3ccc[nH]3)[C@H](C)C[C@H]4C)nc2c1C(=O)O	116.6*	.	.	.	.	.
COC(=O)C1CN(C#N)N(c2ccc(Cl)cc2)C12c1ccccc1-c1ccccc12 (stereo not drawn)	111.8*	94.7*	45.5*	94.4*	17.9	29.5*
C=CCN(CC#CCOc1ccccc1OC)CC=C	-1.9	2.2	0.9	-5.2	1.4	7.6
C=C1C(=O)O[C@@H]2C[C@@H](C)[C@@H]3C=CC(=O)[C@@]3(C)[C@@H](OC(=O)CC(=O)O[C@H]3[C@@H]4C(=C)C(=O)O[C@@H]4C[C@@H](C)[C@@H]4C=CC(=O)[C@]43C)[C@H]12	116.1*	.	.	.	.	.
Cc1nn(CC(=O)N2CCC3(CC2)OCCO3)c(=O)c2cc3ccccc3n12	-9.8	.	2.2	.	-15.0	.
Cc1nc2cc(-c3ccccc3)nn2c(C)c1CCC(=O)N1CCC2(CC1)OCCO2	79.3*	-5.0	-0.7	32.1	0.1	2.4
Oc1cccc2cccnc12	-5.7	.	37.1*	.	30.2	.
